A selection: hits, their analogues and other compounds. The true share with any hit is near 3.4%.
FXN GAA850 act: FXN promoter activators, primary screen, cell-based, luciferase luminescence, HEK293 lucGAA850 | HEK293 lucGAA850 FXN promoter luciferase reporter, 24 h; percent of 10 µM SAHA response | activation, % at 6 µM | 360,000 tested, 0.56% active;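 active = activation above the average of all compounds screened plus 3 SD, cutoff fixed separately per campaign, cut at about 7.5% in these data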
GalR3 antag: GalR3 antagonists in HEK293 cells, primary screen, cell-based, fluorescence readout; Galanin receptor type 3 (Homo sapiens), O60755; HEK293 GalR3-CNG cAMP membrane potential fluorescence; galR3 body fused to GalR1 C-terminus; inhibition, % at 3 µM; 360,000 tested, 0.44% active;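 active = inhibition above the screen-wide average plus 3 SD, cut at about 13% in these data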;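 note: forskolin and galanin both at EC90 stimulate the cells; cAMP rise reported by CNG channel membrane potential dye signal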
Target sequence (O60755 1-299 limits assumed): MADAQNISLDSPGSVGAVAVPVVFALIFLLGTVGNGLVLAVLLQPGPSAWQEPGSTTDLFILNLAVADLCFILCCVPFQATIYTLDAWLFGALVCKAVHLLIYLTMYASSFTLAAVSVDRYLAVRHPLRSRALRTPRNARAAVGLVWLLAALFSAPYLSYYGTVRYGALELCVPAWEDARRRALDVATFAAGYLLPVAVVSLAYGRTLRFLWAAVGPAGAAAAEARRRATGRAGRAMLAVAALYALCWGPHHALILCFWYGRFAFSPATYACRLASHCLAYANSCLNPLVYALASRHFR
Cardio protect: cardioprotection against H2O2-induced cell death, primary screen, uHTS, H9c2 cells, ATPLite luminescence | H9c2 cardiomyocytes, H2O2 injury protection, 2 h | protection from H2O2 cell death, % at 20 µM | 360,000 tested, 0.63% active | AID 588492, 2011;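 active = compounds giving at least 50% protection of heart cells from peroxide-induced death in the single-dose screen, raw or plate-pattern-corrected value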
COUP-TFII inh: NR2F2 transcriptional activity inhibitors, primary screen, cell-based, luciferase reporter, HEK293T, luminescence | HEK293T NGFI-A luciferase reporter | inhibition, % at 8.6 µM | 370,000 tested, 0.7% active;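 active = inhibition above a per-plate cutoff, mean inhibition of test wells between control levels plus 3 SD, cut at about 38% in these data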;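 note: cells cotransfected with COUP-TFII expression vector driving the NGFI-A reporter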
SMARCA2 activ: SMARCA2 (BRM) function activators, primary screen, cell-based, luminescence, high throughput. MG213 cells, MMTV-luciferase reporter, dexamethasone, overnight. activation, % at 9.1 µM. 370,000 tested, 1% active; in the data active = activation above about 7.8%
Gli-Sufu block: Gli-Sufu pathway antagonists, primary screen, luciferase luminescence, Sufu-KO-LIGHT cells, uHTS; Sufu-KO-LIGHT fibroblasts, Gli luciferase reporter luminescence; 340,000 tested, 0.74% active; AID 588413, 2011; inhibition, % at 5 µM;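 active = inhibition above about 55%, limit read from the data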
SMARCA2 conf: SMARCA2 (BRM) function activators, confirmation, cell-based, luminescence, triplicate; shares compounds with SMARCA2 activ; MG213 cells, MMTV-luciferase with dexamethasone, overnight; MG213 cells expressing E1A, Rb sequestered; DMSO wells 0%, reference activator 100%; activation, % at 9.1 µM; 3,500 tested, 30% active; AID 652260, 2013;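 active = activation above its plate's cutoff, the mean activation of tested wells plus 3 SD, cut at about 7.9% in these data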
GAL4-VP16 Luc: GAL4-VP16 luciferase reporter activation, counter-screen for SMARCA2 (BRM) activator project, cell-based, pG5luc, luminescence, high throughput | shares compounds with SMARCA2 activ | HEK293 GAL4-VP16 pG5luc reporter; scaled: DMSO wells 0%, SAHA wells 100% | activation, % at 9.1 µM | 3,500 tested, 41% active;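 active = activation above the solvent-only control well mean plus 3 SD, averaged across control plates, cut at about 5.2% in these data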
Numbers stand for hits; i = inactive; nt = no result shown.

SMILES | FXN GAA850 act | GalR3 antag | Cardio protect | COUP-TFII inh | SMARCA2 activ | Gli-Sufu block | SMARCA2 conf | GAL4-VP16 Luc
O=C(c1cccs1)N1CC[C@H]2[C@H](CCCN2Cc2cc(F)cc(F)c2)C1 | nt | nt | nt | i | i | nt | nt | nt
CC(C)(C)C1CCC(C(=O)OCC(=O)c2ccc[nH]2)CC1 (centres undefined) | i | i | i | i | i | i | nt | nt
N#CC(Cc1cccs1)c1nc2ccccc2[nH]1 (centres undefined) | i | i | i | i | 8.6 | nt | i | i
CCCN1CCC(NC(=O)Nc2ccc(Br)cc2)CC1 | i | i | i | i | i | i | nt | nt
CCc1ccc(NC(=O)C2CCCN(S(=O)(=O)c3ccc4c(c3)CC(C)N4C(C)=O)C2)cc1 (centres undefined) | i | i | i | i | i | i | nt | nt
Cn1nnc(-c2ccc(OCc3ccccc3F)cc2)n1 | i | i | i | i | 11 | i | i | 13
O=C(CSc1nnc(-c2cccnc2)n1-c1ccccc1)c1ccccc1Cl | nt | nt | nt | i | 8.6 | nt | i | i
CCc1ccccc1Nc1ncnc2ccccc12 | i | i | i | i | i | nt | nt | nt
CCCCNC(=O)N1CCN(c2ccnc3cc(Cl)ccc23)CC1 | i | nt | i | nt | nt | i | nt | nt
O=C(NC(=S)NCc1nc2ccccc2[nH]1)c1ccccc1F | i | i | i | i | i | i | nt | nt
Cn1c(N)c(C(=O)COC(=O)C2Cc3ccccc3CN2S(C)(=O)=O)c(=O)n(C)c1=O (centres undefined) | i | i | i | i | 8.4 | nt | i | i
CCOc1ccc(CNC(=O)CN2C(=O)CSc3ccc(S(=O)(=O)N4CCOCC4)cc32)cc1 | i | i | i | i | i | nt | nt | nt
O=C(NC(=S)NCc1nc2ccccc2[nH]1)c1ccc(F)cc1 | i | i | i | i | 9.9 | i | i | i
COc1cc2nc(N(C)C)nc(N)c2cc1OC | i | i | i | i | 13 | i | 28 | i
Fc1ccc(-c2cn(-c3ccccc3)c3[n+]2CCS3)cc1 | i | i | i | i | i | i | nt | nt
O=C(c1cnn2cccnc12)N1CCN(c2ccccc2)CC1 | i | i | i | i | 13 | i | i | i
Cc1ccc2[nH]c(=O)c(COC(=O)c3cccs3)cc2c1 | i | i | i | i | 8.6 | i | i | i
O=C(Nc1nnc(SCC(=O)N2CCCc3ccccc32)s1)c1cccc2ccccc12 | i | i | i | i | i | i | nt | nt
ON=C1C2CC=C(c3ccccc3)C1CCC2 (centres undefined) | i | i | i | i | i | i | nt | nt
O=C(/C=C/c1ccc(S(=O)(=O)N2CCOCC2)cc1)Nc1cc(F)ccc1F | i | i | i | i | 9.0 | i | i | i
COc1ccc(-c2csc(-c3cccs3)n2)c(OC)c1 | i | i | i | i | 10.7 | i | 12.2 | 8.4
Cc1cc(C)c(S(=O)(=O)N2CCOC23CCN(S(C)(=O)=O)CC3)c(C)c1 | i | i | i | i | 14.4 | nt | i | i
COc1ccccc1NC(=O)C(=O)N/N=C(\C)CC(=O)Nc1ccccn1 | i | i | i | i | i | nt | nt | nt
Cc1ccc(NC(=S)N(Cc2ccco2)C2CCN(C(C)C)CC2)cc1 | i | i | i | i | i | i | nt | nt
O=[N+]([O-])c1ccc2c(c1)CCCO[C@]21O[C@H](CCO)C[C@H](O)[C@H]1O | nt | i | nt | i | i | nt | nt | nt
SMILES | FXN GAA850 act | GalR3 antag | Cardio protect | COUP-TFII inh | SMARCA2 activ | Gli-Sufu block | SMARCA2 conf | GAL4-VP16 Luc
Cn1/c(=N/NC(=O)c2ccccc2F)sc2ccccc21 | i | i | i | i | 8.0 | i | i | 8.2
COC(=O)CSc1nc(C)c(C)c(C)c1C(N)=O | i | i | i | i | i | i | nt | nt
Cc1cc(C)n2nc(CC#N)c(C#N)c2n1 | i | i | i | i | i | i | nt | nt
Cc1c(C(=O)N2CCN(c3ccccc3)CC2)oc2c(F)cccc12 | i | i | i | i | i | i | nt | nt
Cn1nc([N+](=O)[O-])nc1S(C)(=O)=O | 18 | i | i | i | 52 | i | 49 | i
Cc1nc(Nc2ccc(C(=O)O)cc2)sc1-c1ccccc1 | i | i | i | i | 9.1 | i | 9.2 | 5.4
S=C(N=Nc1ccccc1)NNc1ccccc1 | i | nt | i | i | 10.3 | i | 13.7 | 7.7
O=C(NC(=S)N1CCCC1)c1ccccc1Cl | i | i | i | i | i | i | nt | nt
OCC1OC(n2cnc3c(SCc4ccccc4)ncnc32)C(O)C1O (centres undefined) | i | i | i | i | 8.7 | i | 13 | i
CCC1=NN(C(=O)CCc2ccc3c(c2)OCO3)C(O)(C(F)(F)F)C1 (centres undefined) | i | i | i | i | i | i | nt | nt
CCOCCCNC(=O)c1cccc(OC2CCN(S(C)(=O)=O)CC2)c1 | i | i | i | i | 8.3 | i | i | 10
O=C1NC(c2ccccc2)=N/C1=C/c1ccco1 | i | i | i | i | i | i | nt | nt
COc1ccc(-c2cc(C(=O)c3c(N)n(C)c(=O)n(C)c3=O)c3ccccc3n2)cc1 | i | i | i | i | 8.2 | i | 8.8 | 7.3
CCOC(=O)[C@@]12CCCC3=C1N(CCC3)C(=O)[C@H]2CC(=O)NCCCOC | nt | nt | nt | i | i | nt | nt | nt
COC(=O)N/N=C/c1cn(CCOc2cccc(OC)c2)c2ccccc12 | i | i | i | i | i | i | nt | nt
N#Cc1c(N)nc2c3c(sc(=N)c2c1N)NC(=O)CC3c1c(F)cccc1Cl (centres undefined) | i | i | i | i | i | i | nt | nt
CCN(CCn1cccn1)C(=O)CCc1nnc(CCCc2ccccc2)o1 | i | i | i | i | 8.7 | i | 10.7 | 6.4
COc1cccc(CNc2nc3ccccc3n2C)c1O | i | i | i | i | 9.5 | i | 11 | 9.6
Cc1[nH]c2ccc(C(=O)N3CCCCC3)cc2c1C | i | i | i | i | 11 | i | i | 9.4
O=C(Nc1nc2ccccc2[nH]1)C1CCC1 | i | i | i | i | 8.9 | i | i | 8.7
Cc1ccc(SCc2cn3ccccc3n2)cc1 | i | i | i | i | i | i | nt | nt
CN(C)C(=O)c1cccc(-c2cnc3c(NC=O)cc(-c4ccccc4Cl)cn23)c1 | i | i | i | i | 9.8 | nt | 19 | i
COCCNC(=O)/C(C#N)=C/C=C/c1ccccc1[N+](=O)[O-] | i | i | i | i | 12.2 | i | 17.9 | i

High-throughput results from PubChem.
